# Measurements from PMC4552634, “A New Set of Chemical Starting Points with Plasmodium falciparum Transmission-Blocking Potential for Antimalarial Drug Discovery” (PLoS ONE, 2015).
# Screen size: about 13,000 compounds; about 3,200 (25%) showed an effect of 50% or more. Some of the results follow.
# Test system: P. falciparum stage V gametocytes
# Design: BacTiter-Glo ATP luminescence viability of purified stage V gametocytes in 384-well plates, per cent inhibition versus DMSO
# Details: 48 h, 5 µM; inhibitor
row,SMILES,% Inhibition [%]
1,O=C(/C=C/c1ccc(Cl)c(Cl)c1)NCCCCCN1CCC(CCNC(=O)/C=C/c2ccc(Cl)c(Cl)c2)CC1 [TCMDC-139998],17.18
2,O=C(NCCNc1ccnc(Nc2ccc(F)cc2)n1)Nc1ccccc1F [TCMDC-133640],-0.7257
3,O=C(NC1CCCCC1)c1ccc(O)c(-c2cccc(C(F)(F)F)c2)c1 [TCMDC-140163],-1.763
4,COc1cccc(C(=O)Nc2ccc(Nc3nc(C)cc(N(C)C)n3)cc2)c1OC [TCMDC-124719],58.09
5,O=C(NC1CCN(c2ncc(C(F)(F)F)cc2Cl)CC1)c1cccs1 [TCMDC-133802],15.64
6,CNC(=O)c1cnc(Nc2ccc(OCC(O)CN(C)C)cc2)nc1Nc1cccc([N+](=O)[O-])c1 (stereo not shown) [TCMDC-141392],55.28
7,CN(C)CCOc1ccc(-c2cc(-c3ccc(Cl)c(O)c3)c(-c3ccncc3)o2)cc1 [TCMDC-141254],-18.41
8,O=C(NC1CC1)c1cnc(N2CCN(Cc3c(F)cccc3Cl)CC2)c(Cl)c1 [TCMDC-134607],20.64
9,COc1cc2c(cc1OCCN1CCC(N3CCCCC3)CC1)N(C(=O)/C=C/c1ccccc1Cl)CC2 [TCMDC-140770],68.26
10,COCCn1c(C)cc(C(=O)CN2C(=O)NC(C)(c3ccc(C(C)(C)C)cc3)C2=O)c1C (stereo not drawn) [TCMDC-125434],51.6
11,N#Cc1ccc(-c2ccc(C(=O)NCCCCN3CCC(c4cn(CCCO)c5ccccc45)CC3)cc2)cc1 [TCMDC-138837],-51.57
12,COc1ccc2nccc([C@@H](O)CN3CCC(NC(=O)c4ccc(CN5CCN(c6cccc(C)c6)CC5C)cc4)CC3)c2c1 (stereo partly shown) [TCMDC-140999],-29.97
13,CCCc1cc([C@@H](O)[C@@H]2C[C@@H]3CCN2C[C@@H]3CC)c2ccccc2n1 [TCMDC-131428],-9.828
14,CN(C)c1ccc(-c2ccc(C(=O)NC3CCN(Cc4ccccc4F)CC3)s2)cc1 [TCMDC-134368],-72.91
15,C=CCc1cc(Br)ccc1OCCCOc1c(C)nc(N)nc1N [TCMDC-131366],-2.875
16,COc1ccc(-c2cccc(NC(=O)c3ccc(Cl)cc3)c2)cc1CN1CCCC1 [TCMDC-132604],46.68
17,Cc1cc(NC(=O)Nc2ccc3ccn(C)c3c2)c2ccccc2n1 [TCMDC-140057],10.89
18,Cn1nc(-c2ccc(CNC3CCc4ccccc43)cc2)c2cnc(NCCCN3CCCC3)nc21 (stereo not shown) [TCMDC-135036],65.55
19,CC(C)CC(NC(=O)c1cc2ccccc2s1)C(=O)N1CCCCCC1c1ccc(C(C)(C)C)cc1 (stereo not shown) [TCMDC-136337],63.43
20,CCOC(=O)c1ccc(NC(=O)N[C@@H](Cc2ccccc2)C(=O)NC2CCN(Cc3ccc(O)c(OC)c3)C2)cc1 (stereo partly shown) [TCMDC-140503],-11.63
21,CN(C)CCNCc1cccc(-c2cccc(-c3nc4ccccc4[nH]3)c2)c1 [TCMDC-132680],40.55
22,N#Cc1cccc(COC(=O)C2=C(COc3ccccc3Cl)NC(=O)NC2c2c[nH]c3cnccc23)c1 (stereo not shown) [TCMDC-136331],5.465
23,Cc1ccc(-c2noc(=O)n2CC(=O)Nc2ccccc2-c2ccccc2)cc1 [TCMDC-123570],15.39

row,SMILES,% Inhibition [%]
1,O=S(=O)(Nc1cc2c(cc1O)CCNCC2)c1ccc(-c2ccc(Cl)cc2)cc1 [TCMDC-141497],-93.89
2,CC(=O)Nc1ncc(C(=O)Nc2cccc(-c3cccc(-c4nc5ccccc5[nH]4)c3)c2)s1 [TCMDC-136911],11.96
3,COc1cc2nc(N3CCC(CNC(=O)c4ccc(-c5ccc(C#N)cc5C)cc4)CC3)nc(N)c2cc1OC [TCMDC-138735],105.2
4,N#Cc1ccc(-c2ccc(C(=O)NCCCCN3CCC(c4ccc5c(c4OCC(N)=O)CCCC5)CC3)nc2)cc1 [TCMDC-135212],23.96
5,O=C(Nc1ccc2c(c1)CNCC2)c1ccc(-c2ccc(Cl)cc2)cc1 [TCMDC-141479],71.62
6,COc1ccc(-c2nc3ccc(C)nc3nc2-c2ccc(OC)cc2)cc1 [TCMDC-142014],17.71
7,CN(CCO)Cc1ccc(-c2ccc(NS(=O)(=O)c3cccc4cccnc34)cc2)cc1 [TCMDC-136473],-2.439
8,Cn1cc(CN2CCC(OC(c3ccccc3)c3ccc(Cl)cc3)CC2)cn1 (stereo not shown) [TCMDC-136165],63.85
9,CCCCCCCc1c(C)[nH]c2c(OC)cccc2c1=O [TCMDC-138016],17.32
10,CC(C)CC1c2[nH]c3ccccc3c(=O)c2CN1C(=O)OC(C)(C)C (stereo not drawn) [TCMDC-134513],44.74
11,O=C(/C=C/c1ccc(Cl)c(Cl)c1)N1CCN(C(=O)Nc2ccc(F)c(Cl)c2)CC1 [TCMDC-135942],-48.62
12,CN(C)CCCOc1ccc(CNCc2cccc(Oc3ccc(Cl)cc3)c2)cc1 [TCMDC-140101],61.18
13,Cc1cccc2[nH]c(-c3ccc(-c4cccc(NC(=O)NCc5ccccc5)c4)cc3)nc12 [TCMDC-133162],-12.85
14,O=c1cc(-c2ccc3ccccc3c2)[nH]c2ccccc12 [TCMDC-138937],4.967
15,CCCNc1ccc2nccc(CCN3CCC(NCc4ccc5c(n4)NC(=O)CS5)CC3)c2n1 [TCMDC-141591],39.25
16,CCC(C)NS(=O)(=O)c1ccc2nc(Nc3ccc(C)c(Cl)c3)n(C3CCCCC3)c2c1 (stereo not shown) [TCMDC-136233],-49.77
17,Cc1cc(NCC(C)C)c2[nH]nc(-c3ccccc3)c2n1 [TCMDC-131557],-38.79
18,CCN1CCN(CCCNc2c3ccccc3nc3ccccc23)CC1 [TCMDC-137546],84.24
19,Cc1cccc2nc(-c3ccc(-c4ccc(CNCCNC(=O)c5ccnn5C)cc4)s3)[nH]c12.O=C(O)C(F)(F)F [TCMDC-133009],4.683
20,c1ccc(C2CCC(N3CCC(N4CCCC4)CC3)CC2)cc1 (stereo not shown) [TCMDC-124349],3.112
21,OC(CNC1CCCCC1)Cn1c2ccccc2c2ccccc21 (stereo not shown) [TCMDC-124168],90.81
22,CC(C)COc1ccc(Cl)cc1Cc1ccc(-c2nc3ccc(CCN(C)C)cc3[nH]2)o1 [TCMDC-136891],30.85
23,Cc1cccn2c(=O)c3cc(C(=O)NC4CCCCC4)c(=N)n(CCCn4ccnc4)c3nc12 [TCMDC-125136],14.71
